Measured values: PubChem BioAssay AID1159580 (chemical genetic matrix, 2015)
“And” between values parts separate entries of the source, which are not always exact repeats. Equal values may be shown once. In all, about 5,500 compounds went through this assay and about 2,000 (36%) were called active. Another 18% or so got no clear call; they are omitted. Rule as the data show it: active = normalized growth mostly below about 0.91 (no sharp cut-off); inconclusive = no clear call, values can overlap the other calls; inactive = mostly above about 0.92. This is one part of the list.

Assay: chemical genetic growth profiling, strain panel (AID 1159580);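 also: tested at 20 µM; growth read once vehicle control cultures reached saturation at 30 °C; 1 = growth at the plate median or of vehicle wells; lower values mean less growth of the strain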
Details: S. cerevisiae deletion strains, growth OD

Measured: normalized growth

O=NN(CCCl)C(=O)NCCCl
active: locus YJR066W, strain TOR1, hits give low values 0.389 | locus YKL009W, strain mrt4, hits give low values 0.851 | locus YKL160W, strain elf1, hits give low values 0.86 | locus YLR113W, strain HOG1, hits give low values 0.312 | locus YLR221C, strain rsa3, hits give low values 0.851 | locus YLR320W, strain mms22, hits give low values 0.589 | locus YLR357W, strain rsc2, hits give low values 0.813 | locus YLR418C, strain cdc73, hits give low values 0.601 | locus YML120C, strain ndi1, hits give low values 0.852 | locus YMR058W, strain fet3, hits give low values 0.878 | locus YNL071W, strain lat1, hits give low values 0.914 | locus YNL183C, strain NPR1, hits give low values 0.368 | locus YNL248C, strain rpa49, hits give low values 0.763 | locus YNL250W, strain rad50, hits give low values 0.852 | locus YNL298W, strain CLA4, hits give low values 0.888 | locus YNL322C, strain KRE1 (second series), hits give low values 0.764 | locus YOR001W, strain rrp6, hits give low values 0.751 | locus YOR083W, strain WHI5, hits give low values 0.844 | locus YOR106W, strain vam3, hits give low values 0.786 | locus YOR184W, strain ser1, hits give low values 0.783 | locus YOR231W, strain MKK1, hits give low values 0.295 | locus YOR270C, strain vph1, hits give low values 0.638 | locus YPL256C, strain CLN2, hits give low values 0.352 | strain wtn01, hits give low values 0.853
inactive: locus YJR075W, strain HOC1, hits give low values 0.995 | locus YKL068W, hits give low values 0.997 | locus YKL085W, strain MDH1 (second series), hits give low values 0.994 | locus YKL085W, strain MDH1, hits give low values 0.994 | locus YKL190W, strain CNB1, hits give low values 1.03 | locus YKR001C, strain vps1, hits give low values 0.904 | locus YKR026C, strain gcn3, hits give low values 0.983 | locus YKR091W, strain srl3, hits give low values 0.975 | locus YLL001W, strain dnm1, hits give low values 0.963 | locus YLL026W, hits give low values 0.973 | locus YLL041C, strain sdh2, hits give low values 0.957 | locus YLR027C, strain aat2, hits give low values 0.934 | locus YLR039C, strain RIC1, hits give low values 1.08 | locus YLR058C, strain SHM2, hits give low values 0.984 | locus YLR102C, strain apc9, hits give low values 0.99 | locus YLR258W, strain gsy2, hits give low values 0.965 | locus YLR262C, strain YPT6 (second series), hits give low values 0.939 | locus YLR262C, strain YPT6, hits give low values 0.988 | locus YLR268W, strain sec22, hits give low values 0.957 | locus YLR330W, strain CHS5, hits give low values 0.989 | locus YLR342W, strain FKS1 (second series), hits give low values 0.967 | locus YLR342W, strain FKS1, hits give low values 0.958 | locus YLR370C, strain arc18, hits give low values 0.972 | locus YLR371W, strain rom2, hits give low values 0.972 | locus YLR384C, strain iki3, hits give low values 0.96 | locus YML016C, strain PPZ1, hits give low values 0.989 | locus YML032C, strain rad52, hits give low values 0.915 | locus YML124C, strain tub3, hits give low values 0.997 | locus YMR078C, strain ctf18, hits give low values 0.98 | locus YMR125W, strain sto1, hits give low values 0.961 | locus YMR129W, hits give low values 0.967 | locus YMR205C, strain PFK2, hits give low values 0.878 | locus YMR223W, strain ubp8, hits give low values 0.918 | locus YMR231W, strain pep5, hits give low values 0.973 | locus YMR263W, strain SAP30, hits give low values 0.948 and 0.997 | locus YMR307W, strain GAS1, hits give low values 0.781 and 0.985 | locus YNL067W, strain RPL9B, hits give low values 0.947 | locus YNL175C, strain NOP13, hits give low values 0.984 | locus YNL197C, strain WHI3, hits give low values 1.01 | locus YNL209W, strain ssb2, hits give low values 0.965 | locus YNL224C, strain SQS1, hits give low values 1 | locus YNL233W, strain BNI4, hits give low values 0.959 | locus YNL271C, strain bni1, hits give low values 0.947 | locus YNL307C, strain MCK1, hits give low values 0.96 | locus YNL322C, strain KRE1, hits give low values 1 | locus YNR049C, strain mso1, hits give low values 0.964 | locus YNR052C, strain pop2, hits give low values 0.994 | locus YOL006C, strain TOP1, hits give low values 0.789 | locus YOL012C, strain htz1 0.791 | locus YOL147C, strain pex11, hits give low values 0.981 | locus YOR061W, strain CKA2, hits give low values 0.996 | locus YOR069W, strain VPS5, hits give low values 0.996 | locus YOR070C, strain gyp1, hits give low values 0.968 | locus YOR080W, strain dia2, hits give low values 0.924 | locus YOR083W, strain WHI5 (second series), hits give low values 1.01 | locus YOR136W, strain idh2, hits give low values 0.967 | locus YOR144C, strain elg1, hits give low values 0.984 | locus YOR265W, strain rbl2, hits give low values 0.957 | locus YOR290C, strain snf2, hits give low values 0.872 | locus YOR316C, strain cot1, hits give low values 0.989 | locus YPL051W, strain arl3, hits give low values 0.942 | locus YPL055C, strain LGE1, hits give low values 0.777 | locus YPL078C, strain atp4, hits give low values 0.918 | locus YPL106C, strain sse1, hits give low values 1.05 | locus YPL240C, strain hsp82, hits give low values 0.976 | locus YPR119W, strain clb2, hits give low values 0.992 | locus YPR141C, strain kar3, hits give low values 0.991 | locus YPR163C, strain tif3, hits give low values 0.984 | locus YPR167C, strain met16, hits give low values 0.991
